Shown are actives, neighbours in structure and some others; about 1.1% of the full set was active somewhere.
GPT2 inhibitor: inhibitors of human GPT2 alanine aminotransferase | Q8TD30 | 0.25% of 100,000 active | Potency, µM (top dose mostly 57.7 µM), for inactives: at the highest dose activity change, negative = inhibition, hits mostly inhibitors | Recombinant GPT2, coupled pyruvate oxidase/HRP Amplex Red fluorescence; note: potency is the fitted concentration of half-maximal effect; nearly all actives have a fitted effect of over 60% in size
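Fluorescence of coupled pyruvate oxidase/HRP/Amplex Red system (50uM Amplex, 30 min, dark) reports pyruvate formed by GPT2. Enzyme reaction: 10ng/uL GPT2, 2mM L-alanine, 250uM a-KG, 30 min room temperature, pH 7.5; 50uM AOA control.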
SNCA viab count: reduces viability of HEK-293 SNCA reporter cells; HEK-293-SNCA-luc viability, GF-AFC fluorescence, 24 h; Potency, µM (titrated, usually from 57.1 µM), for the others: at the top dose activity change, negative = cytotoxicity, most hits filed as cytotoxic; 0.12% of 150,000 active;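 note: potency is the fitted concentration of half-maximal effect; 0% = DMSO-treated cells and -100% = medium-only wells without cells; nearly all actives have a fitted effect of over 30% in size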
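Cytotoxicity counterscreen: after 24 h compound treatment of genome-edited SNCA-luciferase HEK-293 cells, live-cell protease substrate GF-AFC read by fluorescence after 30 min; activity scaled between DMSO (0%) and medium-only (-100%), curves Hill-fitted.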
IP6K1 inhibitor: inhibitors of human IP6K1. Q92551. 0.81% of 140,000 active. activity change, % (series mostly up to about 58 µM). IP6K1 kinase, ADP-Glo luminescence, 2 h; stronger effect = lower value; in the data active = activity change below about -25%
Target sequence (Q92551 whole entry, looked up): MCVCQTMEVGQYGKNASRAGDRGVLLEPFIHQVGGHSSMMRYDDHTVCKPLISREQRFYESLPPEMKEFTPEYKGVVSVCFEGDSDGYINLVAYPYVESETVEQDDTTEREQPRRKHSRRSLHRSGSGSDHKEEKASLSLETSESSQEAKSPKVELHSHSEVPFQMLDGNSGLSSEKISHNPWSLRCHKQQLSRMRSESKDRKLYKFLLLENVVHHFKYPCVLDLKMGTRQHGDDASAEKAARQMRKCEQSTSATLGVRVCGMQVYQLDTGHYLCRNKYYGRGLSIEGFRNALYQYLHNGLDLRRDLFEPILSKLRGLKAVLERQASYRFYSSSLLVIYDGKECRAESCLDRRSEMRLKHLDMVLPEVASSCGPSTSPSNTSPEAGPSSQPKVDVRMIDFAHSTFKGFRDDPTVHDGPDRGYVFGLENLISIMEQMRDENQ
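ADP-Glo luminescence measures ADP made by human IP6K1 during a 2 h RT reaction with ATP/IP6 (mix at 1.3 mM/130 uM); top library doses 57.5 and 19.1 uM final.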
SNCA expr inhib: SNCA gene expression inhibition; HEK-293 SNCA-luciferase knock-in, luminescence, 24 h; Potency, µM (highest dose often 57.2 µM), for inactives: top-dose activity change, negative = inhibition, most hits filed as inhibitors; 0.17% of 140,000 active; AID 1671194;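 note: potency is the fitted concentration of half-maximal effect; plate controls were DMSO cells for no effect and cell-free wells for full effect; nearly all actives have a fitted effect of over 45% in size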
IP6K1 conf: confirmation of human IP6K1 inhibitors. Potency, µM (top dose mostly 49 µM), for the others: top-dose activity change, negative = inhibition, actives largely listed as inhibitors. shares compounds with IP6K1 inhibitor. 13% of 1,200 active. recombinant IP6K1 kinase, ADP-Glo luminescence, 2 h; note: potency is the fitted concentration of half-maximal effect; nearly all actives have a fitted effect of over 65% in size
Starred values were filed as active, the others as inactive; i = inactive; u = inconclusive; x = no result shown; ! = a repeat was not active; [ ] = remark or other dose. Unless noted, calls come from the whole dose curve; as a rule, active = well fitted curve in the direction sought with a large enough effect; inconclusive = small, poorly fitted or top-dose-only effect, or another doubt; inactive = no such curve, though single readings can be large; an effect the other way counts as inactive or inconclusive. Unless noted, % is set by controls: 0 for no effect and ±100 for the full control effect.

SMILES | GPT2 inhibitor | SNCA viab count | IP6K1 inhibitor | SNCA expr inhib | IP6K1 conf
CCc1ccc(NC(=O)c2cc(-c3ccc[nH]3)n[nH]2)cc1 | 4.4% | -0.6% | -3.1 | 6.2% | x
Fc1cccc(CNc2nc(-c3ccccc3C(F)(F)F)nc3ccccc23)c1 | x | x | x | x | -7.9%
CC(=O)Nc1ccc(NC(=O)c2cc3c(n2C)CCN(Cc2ccccc2)C3)cc1 | -24.6% | 9.2% | -8.9 | 32.6% | x
CC(C)c1ccc(/C=C(\C#N)c2nc(-c3cc4ccccc4oc3=O)cs2)cc1 | x | 17.0% | -2.0 | 12.4% | x
CCCCOC(=O)/C(C#N)=C/c1ccc(-c2ccc(Br)cc2)o1 | x | 8.7% | -30.7* | 38.6% | 9.4%
CC#C[C@@H](CC(=O)O)c1ccc(OCc2cccc(-c3ccc(C(F)(F)F)cc3)c2)cc1 | u | -11.2% | -28.3* | x | u
CC(=O)Nc1ccc(NC(=O)c2csnn2)cc1 | x | 7.4% | -4.9 | u | x
CC(C)CC(=O)NC1CCN(c2cn[nH]c(=O)c2)CC1 | -11.3% | u | -0.8 | 29.8% | x
O=[N+]([O-])c1ccc(CNc2nc(NCc3cccc(C(F)(F)F)c3)nc3nc[nH]c23)cc1 | i | -3.4% | -75.1* | x | 1.64µM*!
Cc1ccccc1-c1[nH]nc2ncc(-c3cccc(O)c3)nc12 | 0.0%[88.5 µM] | -18.4%[87.6 µM] | 4.2 | -11.8%[87.6 µM] | x
Cc1ccc(C(=O)N(Cc2ccco2)Cc2ccco2)cc1 | x | 7.4% | 7.1 | 23.7% | x
N#C/C(=C\c1ccc(O)c(O)c1)C(=O)c1ccc(O)c(O)c1 | u | -7.6% | x | 11.4% | x
Cc1cccc(C(=O)Nc2ccc(N3CCC(CCN4CCOCC4)CC3)c(C(=O)O)c2)c1 | x | -0.4% | -11.2 | u | x
COc1ccc(-c2ccc3c(c2)C(=O)N2CC[C@H](n4nnc(C(N)=O)c4C(N)=O)C[C@H]2C(=O)N3)c(OC)c1 | u | -1.2% | -43.9* | 20.4% | u
COc1ccc(CNC(=O)C(=O)NCC(c2ccco2)S(=O)(=O)c2ccc(Cl)cc2)cc1 (stereo unspecified) | x | 3.7% | -29.0* | -5.0% | 20.4%
O=C(c1ccco1)N(Cc1cccnc1)c1nc2ccc(F)cc2s1 | x | -3.0% | -27.2* | 86.3% | -16.6%
Cc1cc(C)cc(NC(=O)c2cc(-c3ccc[nH]3)n[nH]2)c1 | 3.3% | -13.3% | 21.9 | 189.4% | x
COc1ccccc1N1CCN(C(=O)c2c3c(nc4ccccc24)C(=O)N(C2CCCCC2)C3)CC1 | x | -8.4% | -0.3 | 17.8% | x
CCc1nc2nc(C)c(NS(=O)(=O)c3ccc(F)c(C)c3)c(=O)n2[nH]1 | x | 7.3% | -27.9* | 26.9% | 9.0%
CC1=C(C(=O)NC23CC4CC(CC(C4)C2)C3)C(c2cccnc2)NC(=O)N1 (stereo unspecified) | -0.9% | 1.1% | -5.8 | 13.4% | x
O=C1NCc2ccccc2CC12CCN(Cc1cc(F)ccc1O)CC2 | -14.4% | -20.5% | 17.7 | -3.2% | x
Cc1ccc(S(=O)(=O)c2nc(-c3ccccc3Cl)oc2N2CCCCCC2)cc1 | x | -17.1% | 3.7 | u | x
CCOC(=O)c1c(NC(C)=O)c2c3c(sc2n1Cc1nc(-c2cccc(Cl)c2)oc1C)CCCC3 | x | 2.6% | -5.2 | -14.6% | x
CCOc1ccc(CNC(=O)CCS(=O)(=O)c2cc3c4c(c2)CCN4C(=O)CC3)cc1OC | x | 7.8% | -27.8* | -20.3% | 13.2%
NC(=O)c1cnc(N[C@@H]2CCCC[C@H]2N)nc1Nc1cccc(-n2nccn2)c1 | i | u | -16.9 | x | u
SMILES | GPT2 inhibitor | SNCA viab count | IP6K1 inhibitor | SNCA expr inhib | IP6K1 conf
COc1cc(Cl)c(C)cc1NC(=O)CSc1ncc(S(=O)(=O)c2ccc(C(C)(C)C)cc2)c(=O)[nH]1 | x | 8.1% | -8.9 | -0.2% | x
CCOc1ccc(C2CC(=O)NC(NC(=O)c3ccc(C)cc3)=N2)cc1 (stereo unspecified) | x | 1.8% | 0.2 | -0.3% | x
Cn1c(=O)c2c(n3c4ccccc4nc13)NC(=O)CC2c1cccc(F)c1 (stereo unspecified) | x | 13.8% | -3.2 | 35.5% | x
COc1ccccc1-c1ccc(CN2CCCCC2C(=O)N2CCOCC2)cc1 (stereo unspecified) | -27.5% | 7.4% | 5.8 | -3.9% | x
CCc1cccc(NC(=O)c2cc(-c3ccc[nH]3)n[nH]2)c1 | i | 4.5% | -30.3* | 32.2% | 9.2µM*
Oc1ccc(/C=C/c2cc(O)cc(O)c2)cc1 | i | -12.4% | -59.8* | u | 9.2µM*
COc1ccc(C(=O)N2CCC3(C2)C(=O)N(CCc2ccccc2)c2ccccc23)cc1 (stereo unspecified) | 3.4% | u | -0.5 | -10.5% | x
Cc1nn(C)c2c1c(-c1ccccc1)cc(=O)n2CC(=O)Nc1ccccc1C(F)(F)F | x | 11.0% | 5.2 | 16.2% | x
CS(=O)(=O)c1ncc(N(Cc2ccco2)Cc2ccco2)c(C(=O)Nc2ccccc2Br)n1 | x | -2.0% | -19.8 | -7.5% | x
Cc1noc2ncnc(NCc3cccc(Cl)c3)c12 | x | 0.6% | 6.0 | 16.0% | x
CC(=O)N1CC2(Cc3ccccc3N(C(C)=O)C2)C1 | -6.5%[88.5 µM] | -2.9%[87.6 µM] | -7.1 | -7.0%[87.6 µM] | x
Cc1ccc(S(=O)(=O)c2cnc(SCC(=O)Nc3ccc4c(c3)OCCO4)[nH]c2=O)cc1C | x | 12.0% | -25.2* | 7.7% | u
CC(C)(C)c1cc(C(=O)N2CCOCC2)nn2cccc12 | 0.4%[88.5 µM] | 3.8%[87.6 µM] | -1.6 | 10.9%[87.6 µM] | x
O=C(Nc1ccc(Cl)cc1)c1cc(-c2ccc[nH]2)n[nH]1 | i | 0.0% | 16.5 | 48.6% | -0.3%
COc1ccc(N2CCN(CC(O)COc3ccc(C(C)(C)C)cc3)CC2)cc1 (stereo unspecified) | x | -6.2% | -28.7* | 2.7% | -9.3%
Cc1cccc(C(=O)n2nc(-c3cccnc3)nc2NCc2ccccc2)c1 | x | 1.0% | -29.9* | 17.8% | u
O=C(CC(c1ccccc1)c1ccccc1Cl)N(Cc1cccnc1)C1CC1 (stereo unspecified) | -5.1% | -12.1% | 27.6 | -20.4% | x
CCN(CC)Cc1c(NC(=O)c2ccc(OC)cc2)sc2c1CCCC2 | x | -20.5% | -2.6 | 41.7% | x
COc1ccc(-n2c(=O)c3c(n2Cc2ccccc2)CN(CCCc2ccccc2)CC3)cc1 | i | u | -27.7* | -6.1% | -11.1%
CS(=O)(=O)c1cnc(NC2CCCC2)nc1C1CCCNC1 (stereo unspecified) | -1.7%[11.5 µM] | 2.4% | 43.9 | 85.2% | x
COc1ccc(N2CCN(C(=O)CCn3c(=O)c4cccn4c4cccnc43)CC2)cc1 | x | 11.7% | -7.0 | 17.5% | x
COc1cc([C@@H]2c3cc4c(cc3[C@H](O)[C@@H](CO)[C@@H]2C(=O)NC2CC2)OCO4)cc(OC)c1OC | -2.6% | -9.3% | -10.1 | 1.2% | x
O=C(NCc1ccco1)c1ccc2c(c1)N(Cc1ccc(Cl)cc1)C(=O)c1ccccc1S2 | x | -21.5% | -25.5* | -19.7% | u
O=C1NC(=O)/C(=C/c2ccc(-c3ccc(F)cc3O)o2)S1 | -21.8% | -7.6% | x | 20.6% | 2.59µM*
O=C(NCc1ccc(Cl)cc1)c1ccc2nnc(-c3ccc(Cl)cc3)n2c1 | 0.1% | -17.1% | 4.8 | u | x
COc1ccc(-c2c(-c3cc(C(=O)O)ccn3)ncn2C)cc1 | -25.9% | -20.3% | -34.7* | x | u
CC(=O)Nc1ccc(CN(C)Cc2ccccc2C(F)(F)F)cc1 | i | -13.0%[87.6 µM] | -11.6 | 9.8%[87.6 µM] | x
COc1ccc(C)cc1NC(=O)c1cc(S(=O)(=O)N2CCN(c3cccc(C)c3C)CC2)ccc1F | x | 3.5% | 22.8 | 19.8% | x

Compound activity deposited in PubChem BioAssay by National Center for Advancing Translational Sciences (NCATS).
